Source: PubChem BioAssay AID2402 (Southern Research Specialized Biocontainment Screening …, 2010)
Entries with a potency or affinity are not part of this list. A number with no mark means an inactive call.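 How the source made its calls: active means viability below 70% at one or more tested doses; inactive means viability above 70% at every dose tested.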

Assay: Vero cell viability after compound exposure – synthesized analogs, set II, cytotoxicity control for West Nile virus antiviral project, SAR follow-up (AID 2402)
Settings: Vero E6 viability, CellTiter-Glo, 72 h; series mostly up to 100 µM; viability: at the top concentration

Q: Which “viability” value does the source give for `COc1ccccc1NC(=O)CSc1nc2ccccc2c(=O)n1-c1ccc(F)cc1` here?
A: 101%

Q: For `CC(=O)Nc1ccc2nc3n(c(=O)c2c1)CCC3`, which “viability” value is on record?
A: 86.2%

Q: For `Cc1ccc2nc3n(c(=O)c2c1)CCC3`, which “viability” value is on record?
A: 76.8%

Q: Which “viability” value does the source give for `O=c1c2c(F)cccc2nc2n1CCC2` here?
A: 102%

Q: For `CC1(O)c2cc(Br)ccc2N=C2CCCN21` (stereo not given), which “viability” value is on record?
A: 73.1%

Q: With `O=c1c2cccc(Cl)c2nc2n1CCC2` as the molecule, how does the “viability” value read?
A: 81.5%

Q: With `COc1ccc(NC(=O)CSc2nc3ccccc3c(=O)n2-c2ccc(F)cc2)cc1` as the molecule, how does the “viability” value read?
A: 82%

Q: For `Cc1cccc2c(=O)n3c(nc12)CCC3`, which “viability” value is on record?
A: 82.8%

Q: With `O=C(CSc1nc2ccccc2c(=O)n1-c1ccccc1)Nc1ccc2c(c1)CCC2` as the molecule, how does the “viability” value read?
A: 78.5%

Q: Which “viability” value does the source give for `Cc1cccc2nc3n(c(=O)c12)CCC3` here?
A: 87.6%

Q: With `O=[N+]([O-])c1ccc2c(c1)C(O)N1CCCC1=N2` (stereo not given) as the molecule, how does the “viability” value read?
A: 77.9%

Q: With `OC1c2cc(I)ccc2N=C2CCCN21` (stereo not given) as the molecule, how does the “viability” value read?
A: 106% [at 200 µM]

Q: Which “viability” value does the source give for `Nc1ccc2nc3n(c(=O)c2c1)CCC3` here?
A: 88.1%

Q: Which “viability” value does the source give for `O=C(CSc1nc2ccccc2c(=O)n1-c1ccc(F)cc1)Nc1ccc2c(c1)OCCO2` here?
A: 80.1%

Q: With `Cc1cc(OC(=O)c2c(F)cccc2F)n(Cc2ccccc2)n1` as the molecule, how does the “viability” value read?
A: 94% [at 200 µM]
